Experimental data taken from PubChem BioAssay AID1259313 (Sanford-Burnham Center for Chemical Genomics, 2017).
The campaign covered roughly 340,000 compounds. About 8,500 (2.5%) were called active.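 The calls were made as follows: active = melting temperature shift of at least 10% of the positive control shift, at one fixed dose; inactive = the rest.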 This excerpt belongs to a sample that is enriched for actives.

system: Glutamate receptor ionotropic, NMDA 3A (GRIN3A) ligand-binding domain; assay: binders of NR3A ligand-binding domain, primary screen, biophysical, differential scanning fluorimetry, uHTS (AID 1259313); settings: NR3A LBD differential scanning fluorimetry, at 25 µM, stronger effect = higher value, 0% = protein alone, 100% = glycine-bound protein

SMILES	Tm shift relative to glycine control
CCOc1ccc(NC(=O)Nc2cc(C)ccc2OC)cc1	-2.2% (inactive)
Cc1ccc(-n2ncc(C(=O)NC3CC3)c2C2CCN(C(=O)OC(C)(C)C)CC2)c(C)c1	13.4% (active)
COc1ccc(NC(=O)CS(=O)(=O)c2ccccc2)cc1	2.82% (inactive)
COc1ccc(NC(=O)Cn2nnc(C(=O)NCCc3ccc(OC)c(OC)c3)c2N)cc1	-0.6% (inactive)
S=c1[nH]c2ccccc2c2ccccc12	-5.09% (inactive)
O=C(Nc1cccc(-c2nc3ccccc3[nH]2)c1)c1ccc(C(=O)Nc2cccc(-c3nc4ccccc4[nH]3)c2)cc1	27.9% (active)
COc1cccc(NC(=O)c2cc(S(=O)(=O)N3CCc4ccccc43)cn2C)c1	1.72% (inactive)
COc1ccc(CCNC(=O)CCc2ccccc2O)cc1OC	19.5% (active)
Cc1cc(C)c(C(=O)CSc2nc(C)cc(=O)[nH]2)c(C)c1	-3.2% (inactive)
COc1cccc(/C=N/Nc2ccc(S(=O)(=O)Nc3ccccc3C(=O)O)cc2[N+](=O)[O-])c1O	22.4% (active)
O=C(C1CCCN(S(=O)(=O)c2ccccc2)C1)N1CCN(c2ccc(F)cc2)CC1 (stereo not given)	-0.26% (inactive)
Cc1cccc(OCc2nnc(SCn3nnc4ccccc4c3=O)o2)c1	-0.61% (inactive)
O=C(COC(=O)c1c2c(nc3ccccc13)CCCC2)c1ccc(Br)s1	-4.51% (inactive)
Cc1cc(NC(=O)c2cc3ccccc3o2)no1	2.81% (inactive)
CC(C)c1ccc(Nc2ncccc2C#N)cc1	-9.92% (inactive)
O=C(NC(Cc1c[nH]c2ccccc12)C(=O)N/N=C/c1ccc(Br)cc1)c1cccs1 (stereo not given)	19.7% (active)
NS(=O)(=O)c1ccc(CCNC(=S)Nc2ccc(S(N)(=O)=O)cc2)cc1	0.88% (inactive)
COc1ccc(NC(=O)Nc2cccc3cccnc23)cc1	12.4% (active)
O=C(Nc1ccc(O)cc1)c1ccc(NC(=O)c2ccco2)cc1	25% (active)
c1ccc(COc2ccccc2CNCc2cccnc2)cc1	-0.7% (inactive)
COc1ccc(N2CCN(CCCNC(=O)C3CCN(S(=O)(=O)N4CCOCC4)CC3)CC2)cc1	1.84% (inactive)
CCc1cc2c(SCC(=O)Nc3ncc(Cl)c(C)c3Cl)ncnc2s1	-1.41% (inactive)
CCN1C(=O)C(=O)N(CC(=O)Nc2cc(C)ccc2C)C1=O	1.68% (inactive)
Cc1ccc(C(=O)c2ccc(N3CCN(C)CC3)c([N+](=O)[O-])c2)cc1	-4.39% (inactive)
CC(C)c1ccc(S(=O)(=O)N2CCN(C(C)C(=O)NC3CCCC3)CC2)cc1 (stereo not given)	-0.92% (inactive)
Cc1csc(NC(=S)Nc2cccc(Cl)c2)n1	16.9% (active)
O=C(Cc1ccccc1)Nc1cccc(C(=O)N/N=C/c2ccco2)c1	1.04% (inactive)
CCO[C@@H]1OC(C(N)=O)=C[C@H](c2ccc(Br)cc2)[C@H]1CCCO	2.58% (inactive)

SMILES	Tm shift relative to glycine control
O=[N+]([O-])c1cccc(C=NN=Cc2ccccc2O)c1	-1.4% (inactive)
O=C(CN(CC1CCCO1)C(=O)CNS(=O)(=O)c1ccc(Cl)cc1)NCc1ccccc1 (stereo not given)	2.76% (inactive)
Cc1c(C(=O)Nc2cccc(S(=O)(=O)N3CCOCC3)c2)oc2ccccc12	-5.92% (inactive)
O=C(CSc1ccc(-c2ccco2)nn1)Nc1cccc(F)c1	-2.4% (inactive)
CC(=O)c1c(C)[nH]c(C(=O)OCC(=O)Nc2c(C)n(C)n(-c3ccccc3)c2=O)c1C	0.41% (inactive)
COc1ccc(OC)c(-c2csc(-c3cccs3)n2)c1	2.35% (inactive)
O=C1C2N=NN(CC(=O)N3N=C(c4cccc5ccccc45)CC3c3ccccc3)C2C(=O)N1c1ccccc1 (stereo not given)	-0.6% (inactive)
Cc1ccc(NC(=O)Nc2ccc3oc(C)nc3c2)cc1	-7.01% (inactive)
CSc1ccc(/C=N\NC(=O)CC(=O)NC(C)C)cc1	-7.31% (inactive)
Fc1ccc(NC(=S)N2CCc3[nH]c4ccccc4c3C2)cc1	13.3% (active)
Cc1cccc(C(=O)Nc2ccc(CC(=O)O)cc2)c1	-4.02% (inactive)
COc1ccc(C2=Nn3c(nnc3-c3ccccc3OC)SC2)cc1OC1CCCC1	-1.54% (inactive)
Cc1cccc(C(=O)Nc2ccc(C(=O)/C=C/c3cccs3)cc2)c1	29.2% (active)
Cc1ccc(S(=O)(=O)N2CCC3(CC2)OCCO3)c(C)c1	-0.77% (inactive)
CSc1ccccc1NC(=O)CN(C)CC(=O)Nc1ccc(Cl)cc1[N+](=O)[O-]	2.47% (inactive)
C=C(C)COc1ccc(-c2ncncc2-c2ccc(OC)cc2)c(O)c1	-1.75% (inactive)
O=C(NCCNc1ccc([N+](=O)[O-])cc1Cl)c1ccccc1F	-1.3% (inactive)
CC1(C)CC(CNCCC(c2ccc(F)cc2)c2ccco2)CCO1 (stereo not given)	0.16% (inactive)
O=C(c1cccc(S(=O)(=O)N2CCCCCC2)c1)N1CCN(Cc2ccccc2)CC1	0.36% (inactive)
N#Cc1ccccc1NC(=O)c1ccc2c(c1)OCO2	-0.66% (inactive)
Cc1cc(C)cc(NC(=O)C(c2ccccc2)N2CCN(CC(=O)N3CCCC3)CC2)c1 (stereo not given)	-1.19% (inactive)
O=C(CNC(=O)c1cccs1)N/N=C/c1cccc(Br)c1	-2.08% (inactive)
CN1CCN(C(=O)c2ccc(NS(=O)(=O)c3ccccc3)cc2)CC1	-0.09% (inactive)
O=C(CCC(=O)Nc1ccccc1)N/N=C/c1ccccc1F	0.57% (inactive)
CCOC(=O)N1CCN(C(=O)CN(C2CCCCC2)S(C)(=O)=O)CC1	-2.35% (inactive)
Cc1ccc(-n2ncc3c(=O)[nH]cnc32)c(C)c1	-2.15% (inactive)
CC(C)C(=O)Nc1cccc(NC(=O)c2ccc([N+](=O)[O-])cc2Cl)c1	-1.57% (inactive)
